Assay outcomes from PubChem.
Only some compounds are listed: those with a hit (about 1.1% of all), similar ones and a draw of the others.
TrxR1 substrate – substrates of rat thioredoxin reductase 1; AID 588456; actives 0.01% (n = 390,000); Potency, µM (series often up to 114 µM), for inactives: at the highest dose activity change, negative = substrate turnover; O89049; purified TrxR1 substrate turnover, NADPH consumption readout; also: potency is read from the fitted curve at half-maximal effect; nearly all actives have a fitted effect of over 50% in size
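Rat TrxR1, dispensed at 90 nM, was prereduced with 400 uM NADPH (final) for 5 min at ~22 deg C, then incubated with compound 15 min before 400 uM selenite. A first-read NADPH fluorescence drop versus no-compound background flagged substrates.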
GALK inh – galactokinase (human) inhibition. Purified GALK, Kinase-Glo residual ATP luminescence. Potency, µM (doses to about 57.5 µM), for the others: top-dose activity change, negative = inhibition, actives largely listed as inhibitors. actives 0.007% (n = 270,000); also: potency is read from the fitted curve at half-maximal effect
Target sequence (P51570 whole entry, looked up): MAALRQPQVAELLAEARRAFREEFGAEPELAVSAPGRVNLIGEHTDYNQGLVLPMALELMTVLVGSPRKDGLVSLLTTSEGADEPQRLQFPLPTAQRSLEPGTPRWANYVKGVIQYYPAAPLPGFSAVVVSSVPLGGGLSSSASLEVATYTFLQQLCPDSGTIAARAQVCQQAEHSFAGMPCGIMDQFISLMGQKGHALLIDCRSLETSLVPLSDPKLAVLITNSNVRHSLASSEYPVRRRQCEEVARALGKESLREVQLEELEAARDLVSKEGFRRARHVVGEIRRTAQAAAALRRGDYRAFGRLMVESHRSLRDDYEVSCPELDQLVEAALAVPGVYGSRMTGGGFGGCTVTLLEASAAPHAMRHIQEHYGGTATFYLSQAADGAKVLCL
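Compounds were pin-transferred into ATP buffer (35 uM final), then GALK plus galactose (5 nM, 100 uM final) was added. After 1 h at room temperature, Kinase-Glo Plus was added and luminescence read after 10 min.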
PI4K2A inh – blocks human PI4K2A kinase activity. activity change, negative = inhibition, % at 76.9 µM. purified PI4K2A, ADP-Glo luminescence, 1 h; stronger effect = lower value. Q9BTU6. actives 0.13% (n = 420,000). AID 1346378; in the data active = activity change below about -50%; inconclusive = mostly about -30% to -49%;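 also: -100% = wells without enzyme as full effect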
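Compounds are screened against recombinant PI4K2A using PI as substrate and ATP, the latter dispensed at 300 microM. Reactions run one hour at ambient temperature before ADP-Glo detection; full inhibition defined by wells lacking enzyme.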
rTrxR1 inhibitor – rat TrxR1 inhibition. recombinant rTrxR1, NADPH fluorescence consumption, selenite substrate. Potency, µM (doses to about 114 µM), for inactives: at the highest dose activity change, negative = inhibition, hits mostly inhibitors. AID 588453. O89049. actives 1% (n = 390,000); also: potency is read from the fitted curve at half-maximal effect; nearly all actives have a fitted effect of over 65% in size
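Rat TrxR1 (90 nM in the dispensed reagent) was pre-reduced with 400 uM NADPH for 5 min at room temperature, then incubated with compound for 15 min. After 400 uM selenite was added, NADPH fluorescence (Ex 340/Em 450 nm) was followed for 8 min.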
* hit, by the source's call; i = inactive; ? = inconclusive; · = no result given; ! = a repeat was not active; [ ] = dose if it differs, or a comment. Unless noted, calls follow the shape of the dose curve; as a rule, active = well fitted curve in the direction sought with a large enough effect; inconclusive = small, poorly fitted or top-dose-only effect, or another doubt; inactive = no such curve, though single readings can be large; an effect the other way counts as inactive or inconclusive. Unless noted, % is scaled to controls: 0 for no effect and ±100 for the full control effect.

SMILES | TrxR1 substrate | GALK inh | PI4K2A inh | rTrxR1 inhibitor
COc1ccc(-c2nc3cccc(C)n3c2Nc2ccc(C)cc2)cc1 | 99% | · | · | 51%
NC(C(=O)N[C@@H]1C(=O)N2C(C(=O)O)=C(Cl)CS[C@H]12)c1ccccc1 (stereo not given in full) | 5%[57.1 µM] | · | -7 | 14%[57.1 µM]
C/C(=N\NC(=O)Cc1cccn1C)c1ccco1 | -3% | -3% | -5 | ?
CC(C)S(=O)(=O)c1oc(-c2ccc(F)cc2)nc1S(=O)(=O)c1ccccc1 | 11% | · | 47 | 0.32µM*
CCc1nnc(NS(=O)(=O)c2ccc(NC(=S)NC(=O)c3ccc(Br)cc3)cc2)s1 | -19% | 0% | 2 | 50µM*
C/C(CC(=O)Nc1ccccn1)=N\NC(=O)c1ccccc1 | · | 0% | · | ·
Cc1ccc(C(C2=C(O)CC(C)(C)CC2=O)C2C(=O)CC(C)(C)CC2=O)s1 (stereo not given) | 6% | 0% | ? | 10µM*
Oc1ccc(/C=N/Nc2nccnc2Cl)c(O)c1 | -9% | 6% | -67* | -8%
CCOC(=O)c1ccc(NC(=O)/C=C/c2cccs2)cc1 | 79µM* | 0% | 2 | -35%
CCOCCn1c(C2CCN(CCc3ccc(C(C)(C)C(=O)O)cc3)CC2)nc2ccccc21 | · | · | -3 | ·
COc1cccc(NC(=O)/C=C/c2ccco2)c1 | -7% | 0% | -3 | -69%
O=C(CCl)N1c2ccccc2SCC1c1ccccc1 (stereo not given) | 7% | 1% | 18 | 1.3µM*
Cc1oc2c(C)c3oc(=O)c(CCC(=O)N4CCCCC4)c(C)c3cc2c1C | -1% | · | 0 | -4%
O=C(C1=C(O)C(=O)N(CCN2CCOCC2)C1c1ccc(Br)cc1)c1cc2ccccc2o1 (stereo not given) | -7% | 2% | 4 | 10%
FC(F)(F)c1nc(=S)c2ccccc2[nH]1 | -2% | 0% | 5 | 4.5µM*
COc1ccc(C(=O)/C=C/c2cn(CC(O)CN3CCCCCC3)c3ccccc23)cc1OC (stereo not given) | -8% | · | -2 | 40µM*
C[C@@H]1[C@H](c2ccccc2)OCCS(=O)(=O)N1Cc1cccc(Cl)c1 | -3% | · | · | 6%
COc1cc(NS(=O)(=O)c2ccc(NC(=S)NC(=O)c3ccc(F)cc3)cc2)nc(OC)n1 | 0% | -1% | 4 | ?
Cc1ccc(/C=C/C(=O)Nc2nccs2)o1 | -3% | 0% | -2 | 45µM*
O=S(=O)(NC(=S)NC1CCCCC1)c1ccc(Cl)cc1 | 2% | 1% | 2 | 2.8µM*
COC(=O)[C@H]1C[C@@]2(C)c3ccccc3N(C(=O)OC(C)(C)C)[C@H]2N1C(=O)OC(C)(C)C | · | · | -4 | ·
O=C(O)c1ccc(Nc2cc(Cl)c3nonc3c2[N+](=O)[O-])cc1 | -12% | -4% | ? | 0.63µM*
Cc1ccc(OCC(=O)Nc2ccc(Cl)c(-c3nc4ncccc4o3)c2)c(C)c1 | -3%[57.1 µM] | · | 3 | 12%[57.1 µM]
COc1ccc(C[C@@H]2C(=O)N[C@H](C)C(=O)N(C)[C@@H]3Cc4ccc(cc4)Oc4cc(ccc4O)C[C@H](C(=O)N[C@@H](C)C(=O)N[C@H](C)C(=O)N2C)N(C)C3=O)cc1 | -7% | · | · | -11%
O=C(C1=C(O)C(=O)N(CCN2CCOCC2)C1c1ccccn1)c1cccs1 (stereo not given) | 1% | 1% | 4 | 22µM*
SMILES | TrxR1 substrate | GALK inh | PI4K2A inh | rTrxR1 inhibitor
CN(C)c1ccc(/C=N/NC(=O)C(O)(c2ccccc2)c2ccccc2)o1 | 0% | 1% | -5 | 8.9µM*
COC(=O)c1ccc([C@@H]2Nc3c(OC)ccc(C)c3[C@@H]3C=CC[C@@H]32)cc1 | 0% | · | -4 | 56µM*
O=C(O)Cc1sc(N/N=C\c2ccncc2)nc1-c1ccccc1 | -8% | -5% | -3 | 3.2µM*
CCCCn1c(N)c(N(CCOC)C(=O)c2cc(-c3ccco3)nc3ccccc23)c(=O)[nH]c1=O | 6% | · | -13 | 50µM*
Cc1ccc(NC(=S)NCC23C=CC(O2)C2C(=O)N(c4ccc(C)cc4)C(=O)C23)cc1 (stereo not given) | 1% | 1% | 7 | 10µM*
COc1ccccc1CN(Cc1cc2cc3c(cc2[nH]c1=O)OCCO3)Cc1nnnn1Cc1ccco1 | 44% | 0% | -23 | 5.6µM*
COc1ccc(S[C@]2(C(=O)N(C)C)CC(=O)N(C(=O)c3ccccc3)[C@@H]2c2ccc(OC)cc2)cc1 | · | · | -2 | ·
COCc1cc(O)c(O)c(O)c1-c1c(COC)cc(O)c(O)c1O | -9% | · | · | 14µM*
C/C=C\C(=O)Nc1cccc(C2=NOC3(C2)C[C@H](C(N)=O)N(C(=O)/C=C/CC)C3)c1 (stereo not given in full) | 2% | 0% | 1 | 1%
COc1ccc(-c2cc(C(=O)Nc3cc(C)on3)no2)cc1OC | 49% | 0% | 3 | 51%
O=C(c1ccco1)N(Cc1cc2ccccc2[nH]c1=O)CC1CCCO1 (stereo not given) | 6%[57.1 µM] | 1% | -6 | -7%
C=CCN1C=C2C(=O)C(C)(OC(=O)C3CCCC3)C(=O)C(c3ccccc3)=C2C=C1CCCC(=O)OC (stereo not given) | 3% | 1% | -5 | 79µM*
CCCC(=O)O[C@]1(C(=O)COC(=O)CC)CC[C@H]2[C@@H]3CCC4=CC(=O)CC[C@]4(C)[C@H]3[C@@H](O)C[C@@]21C | · | · | i | ·
C=CCc1ccccc1OCCSc1nc(-c2ccccc2F)nc2cc(=O)[nH]n12 | 16%[57.1 µM] | · | -5 | 28%[57.1 µM]
COc1ccccc1CNC(=O)c1ccc(CN2CC(=O)N3CCCCC3C2=O)cc1 (stereo not given) | 2% | · | 1 | 17%
CCOC(=O)N1CCN(CCC(=O)c2ccc(Br)cc2)CC1 | 11%[57.1 µM] | · | 23 | 1µM*
O=C1C(Br)=C(c2ccccc2)C(c2ccccc2)=C1c1ccccc1 | -8% | · | 2 | 0.71µM*
COc1ccc(C(=O)NC(=S)Nc2ccc(S(=O)(=O)Nc3cc(OC)ncn3)cc2)cc1 | -9% | 17% | -6 | 45µM*
CNC(C)C#Cc1c(-c2cc(OC)c(OC)c(OC)c2)noc1C (stereo not given) | 7% | · | -1 | 71µM*!
c1ccc(N/N=C(\Cc2nc3ccccc3[nH]2)c2ccccc2)cc1 | -9% | 0% | -1 | -18%
Cc1ccc(C(=O)Nc2nc(-c3ccco3)c(-c3ccco3)s2)o1 | -7% | · | -22 | 25µM*
CCOC(=O)c1ccc(NC(=O)CC2SC(=NC)N(C)C2=O)cc1 (stereo not given) | 1% | 0% | 36 | 8%
Cc1cc(C)nc(SC2=CS(=O)(=O)c3ccccc32)n1 | 12%[57.1 µM] | 0% | 2 | -6%[57.1 µM]
O=C(Nc1ccccc1)c1cn2ccccc2n1 | 4% | · | -24 | 17%
COc1cccc(C(=O)Nc2ccc(C(=O)O)cc2)c1 | 9%[57.1 µM] | 2% | -64* | 5%[57.1 µM]
SMILES | TrxR1 substrate | GALK inh | PI4K2A inh | rTrxR1 inhibitor
N#CC1=C(N)SC(N)=C(C#N)C1c1ccc(C(F)(F)F)cc1 | · | 2% | · | ·
COc1ccc(OC)c(N/C(C)=C/C(=O)c2ccccc2)c1 | -13% | -1% | -12 | -13%
Cc1ccccc1N1CCN(CCc2nnc3n2CCCC3)CC1 | · | · | -1 | ·
CC1(C)CC(=O)C2=C(C1)OC(N)=C(C#N)C2C#Cc1ccccc1 (stereo not given) | -3% | 3% | -3 | 2.5µM*
CC[N+]1(C)CCC(O)(c2ccc(OC)cc2)C(C(=O)c2ccc(OC)cc2)C1 (stereo not given) | 4% | · | 31 | 0.71µM*
CCOc1ccc(C2CC(=O)n3nc(-c4ccc(C)cc4)nc3S2)cc1 (stereo not given) | 4% | · | 1 | 34%
CC(=O)N1c2ccc(S(=O)(=O)N3CCCCCC3)cc2CC1C(=O)NCc1ccccc1 (stereo not given) | -1%[57.1 µM] | · | 1 | 15%[57.1 µM]
COc1ccc(C(=O)NC(=S)SCC(=O)O)cc1 | 10% | -1% | -20 | -10%
O=C1NC2c3ccccc3CC2O1 (stereo not given) | 8%[57.1 µM] | · | 2 | 8%
CCN1CCN(C(=O)CS(=O)Cc2nc(-c3cccc(C)c3)oc2C)CC1 (stereo not given) | 12% | 2% | 0 | ?
